A short description of experiment [1]: NCI Yeast Anticancer Drug Screen. Data for the rad50 strain (AID 155).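 Also: 0% = growth of vehicle-only cultures of the same strain.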 The conditions noted are these: S. cerevisiae rad50 strain growth inhibition; at 50.0 µM; stronger effect = higher value. The procedure, abridged:
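Yeast carrying a defined DNA repair defect were exposed to test compounds, and growth was compared with vehicle-treated controls to give percent inhibition.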

Experiment [2] can be described thus: NCI Yeast Anticancer Drug Screen. Data for the mec2-1 strain (AID 157). Conditions: S. cerevisiae mec2-1 strain, at 50.0 µM, stronger effect = higher value. The method, boiled down: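 Growth inhibition is read against vehicle-treated controls after compound exposure of the mec2-1 yeast strain, which is defective in DNA damage repair or cell cycle control.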
Experiment [3] in a line: NCI Yeast Anticancer Drug Screen. Data for the sgs1 mgt1 strain (AID 161).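 Also: 0% = growth of cultures given vehicle only.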 Conditions: S. cerevisiae sgs1 mgt1 strain, at 50.0 µM, stronger effect = higher value. The method, boiled down:
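This yeast growth screen uses a strain with defined DNA-repair lesions; compound-treated growth is compared with vehicle-treated growth.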

Experiment [4] can be described thus: NCI Yeast Anticancer Drug Screen. Data for the cln2 rad14 strain (AID 165).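 Also: 0% = growth equal to vehicle treated cultures.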 The conditions noted are these: S. cerevisiae cln2 rad14 strain, at 50.0 µM, stronger effect = higher value. The procedure, abridged: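 Growth inhibition, relative to vehicle-treated controls, is the read-out. The test organism is a yeast strain with defined genetic alterations, cln2 rad14.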
Experiment [5] can be described thus: NCI Yeast Anticancer Drug Screen. Data for the bub3 strain (AID 167). Conditions: S. cerevisiae bub3 mutant strain, at 50.0 µM, stronger effect = higher value. The procedure, abridged:
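Compounds were applied to a genetically altered yeast strain carrying a cell-cycle control defect. Growth inhibition was scored against vehicle-treated controls.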

Experiment [6] can be described thus: NCI Yeast Anticancer Drug Screen. Data for the mlh1 rad18 strain (AID 175). Conditions: S. cerevisiae mlh1 rad18 strain growth inhibition; at 50.0 µM; stronger effect = higher value. The method, boiled down: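 Cells of a genetically altered yeast strain, deficient in DNA damage repair, were treated with compound. Their growth was then compared with that of vehicle-treated cultures to give inhibition.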

About 79,000 compounds went through this panel and 15% of them were active in at least one assay; those are over-represented in the sample as a whole. A number with no mark means an inactive call. Active and inactive are the calls of the source. Rule as the data show it: active = growth inhibition above about 70%; inactive = the rest.

The text below walks through data of PubChem BioAssay (NCI).

Consider `ClCCCCCOCCCCCCl`, for which the growth inhibition was 8.15% in experiment [1]; 1.25% in experiment [2]; -1.5% in experiment [3]; -11.7% in experiment [4]; -4.75% in experiment [5]; -1.05% in experiment [6].

As to `Cn1cnc2c(=S)nc[nH]c21`, the growth inhibition is 7.75% in experiment [1]; -10% in experiment [2]; -25.1% in experiment [3]; -9.9% in experiment [4]; -8.75% in experiment [5]; -20.9% in experiment [6].

In the case of `COc1c(C)c(=O)n2c3ccccc3n(C)c2c1C#N`, the growth inhibition in experiment [1] was 19.5%; in experiment [2] it was 10.3%; in experiment [3], -18.4%; in experiment [4], 8.55%; in experiment [5] it was 0.85%; in experiment [6], 14.8%.

`COc1cccc(Cc2cncc3c(O)c(OC)ccc23)c1O`: the growth inhibition in experiment [1] is 2.3%; in experiment [2], -6.4%; in experiment [3], -8.05%; in experiment [4] it was 3%; in experiment [5], -1.9%; in experiment [6], 9.95%.

For the molecule `COc1ccc(/C=C/[n+]2ccccc2)cc1OC`, the growth inhibition in experiment [1] was -1.45%; in experiment [2], 4.85%; in experiment [3], 4.05%; in experiment [4], -14.2%; in experiment [5], 10.7%; in experiment [6], -3.85%.

Turning to `O=CNCCc1ccc2c(c1)[nH]c1ccccc12`, the growth inhibition in experiment [1] is 8.45%; in experiment [2], 16.1%; in experiment [3] it was 12.9%; in experiment [4], -11.3%; in experiment [5] it was -13.2%; in experiment [6], 20.6%.

`CC1=C(C(=O)NNC(=O)CC#N)CC(C(=O)NNC(=O)CC#N)=C(C)N1`: the growth inhibition in experiment [1] was -27.7%; in experiment [2] it was -43.8%; in experiment [3] it was -20.8%; in experiment [4] it was -24.6%; in experiment [5], -27.4%; in experiment [6], -0.05%.

With `OCCCCCOCc1ccccc1`, the growth inhibition in experiment [1] is 18.9%; in experiment [2], 3.6%; in experiment [3] it was 42.1%; in experiment [4] it was 42.8%; in experiment [5] it was -8.65%; in experiment [6], 23.3%.

As for `OCCSCCCCCSCCO`, the growth inhibition is -2.6% in experiment [1]; -7.7% in experiment [2]; -7.3% in experiment [3]; -2.15% in experiment [4]; -7.4% in experiment [5]; -15.3% in experiment [6].

For the molecule `CCCCCCCCCCCCCC(=O)N(CCCCCCCCC)CC(O)C(O)C(OC1OC(CO)C(O)C(O)C1O)C(O)CO` (stereo unspecified), the growth inhibition in experiment [1] was -13.8%; in experiment [2], -41.4%; in experiment [3] it was -17.4%; in experiment [4], -28.4%; in experiment [5] it was -49.1%; in experiment [6], -56.5%.

In the case of `c1ccc2c3c(ccc2c1)CCCC3`, the growth inhibition was 7.5% in experiment [1]; -2.15% in experiment [2]; 2.9% in experiment [3]; -8% in experiment [4]; 15.9% in experiment [5]; 0.7% in experiment [6].

For the molecule `Oc1c(Cl)cc(N=Cc2ccc(N(CCCCl)CCCCl)cc2)cc1Cl`, the growth inhibition in experiment [1] is 92.6% (active); in experiment [2], 14.7%; in experiment [3] it was 94.8% (active); in experiment [4], 92% (active); in experiment [5], -13.6%; in experiment [6] it was 80% (active).

For `O=C(N/N=C\c1cc(=O)[nH]c(=O)[nH]1)c1ccccc1`, the growth inhibition in experiment [1] was -18.1%; in experiment [2], -2.95%; in experiment [3], -11.5%; in experiment [4], -6.75%; in experiment [5], -14.2%; in experiment [6] it was 2.9%.

Turning to `O=c1[nH]c2cc(Cl)c(Cl)cc2c2ccc(Cl)cc12`, the growth inhibition in experiment [1] is 12.2%; in experiment [2], -5.55%; in experiment [3] it was -0.35%; in experiment [4] it was -38%; in experiment [5], -15.6%; in experiment [6], -14.1%.

Turning to `N#CC(NCCc1ccccc1)c1ccccc1` (stereo unspecified), the growth inhibition was 2.45% in experiment [1]; -3.1% in experiment [2]; -32.8% in experiment [3]; -20.1% in experiment [4]; -56.7% in experiment [5]; -3.95% in experiment [6].

On to `CCCCC/C(=C\c1ccccc1)C1OCC(COC(C)=O)O1` (stereo unspecified), for which the growth inhibition was -37.6% in experiment [1]; -5.8% in experiment [2]; -2.25% in experiment [3]; -30.2% in experiment [4]; 40.8% in experiment [5]; -2.6% in experiment [6].

For `OC(C/C(=N\Nc1ccccc1)c1ccc(Br)cc1)(C(F)(F)F)C(F)(F)F`, the growth inhibition was 67.2% in experiment [1]; 97% (active) in experiment [2]; 88.8% (active) in experiment [3]; 85.7% (active) in experiment [4]; 44.9% in experiment [5]; 96.5% (active) in experiment [6].

As for `COc1cccc(C(=O)O)c1O`, the growth inhibition in experiment [1] is -16.9%; in experiment [2] it was -11.8%; in experiment [3] it was -15.3%; in experiment [4] it was -8.8%; in experiment [5] it was -19.9%; in experiment [6], -7.7%.

In the case of `c1ccc(CSc2nc3ccccc3nc2-c2cccs2)cc1`, the growth inhibition in experiment [1] was -48.7%; in experiment [2], -51.9%; in experiment [3] it was -34.5%; in experiment [4], -1.85%; in experiment [5] it was -51.9%; in experiment [6], -29.8%.

Turning to `CCN(CC)c1ccc(-c2ccccc2)cc1`, the growth inhibition in experiment [1] is 28.1%; in experiment [2] it was 5.4%; in experiment [3] it was -8.45%; in experiment [4], -69.4%; in experiment [5], 2.9%; in experiment [6], 8.5%.

Turning to `COc1cc(Cl)c(CC(=O)c2c[nH]c3ccccc23)cc1OC`, the growth inhibition is 10.6% in experiment [1]; -27.1% in experiment [2]; -17.8% in experiment [3]; -31.7% in experiment [4]; -29.2% in experiment [5]; 20.6% in experiment [6].
